# Assay outcomes: PubChem, National Center for Advancing Translational Sciences (NCATS)
# An excerpt weighted towards active compounds, which were near 11% of everything screened.
# ALDH1A1 inh: blocks purified human ALDH1A1 activity; AID 1030; P00352; Purified ALDH1A1, NADH fluorescence, propionaldehyde substrate; Potency, µM (series often up to 75.3 µM), for the others: at the top dose activity, negative = inhibition, most hits filed as inhibitors; actives 7.3% (n = 220,000); active = well fitted inhibition curve with a large enough effect, not every such curve was filed as active; inconclusive = small, poorly fitted or top-dose-only effect, or another doubt; inactive = no such curve, though single readings can be large or run the other way;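 note: potency is the fitted concentration of half-maximal effect; plate controls were no enzyme wells and a reference inhibitor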
# IMPase Li cell: membrane-permeable IMPase blocker, potentiated with lithium. Potency, µM (titrated, usually from 59.4 µM), without a hit: at the highest dose activity, negative = IMPase inhibition, usual class: inhibitors. CHO-M1 cells, IP1 TR-FRET (IP-One), carbachol + lithium. actives 0.35% (n = 210,000);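 note: IP1 builds up when IMPase is blocked and the TR-FRET signal falls; potency is the fitted concentration of half-maximal effect; plate controls were basal vehicle for no effect and high inhibitor control for full effect; nearly all actives have a fitted effect of over 50% in size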
#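 Lithium-sensitised IP1 accumulation assay; M1-expressing CHO cells treated 30 min at 37C with compound. Competitive antibody detection by time-resolved FRET followed a 10 min room-temperature lysis step.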
# IMPase cell inh: cell-permeable inhibitors of inositol monophosphatase (IMPase). AID 901. 120,000 tested, under 10 active. inhibition (IP1 accumulation), % at 46.1 µM. CHO-M1 cells, IP1 accumulation, HTRF TR-FRET ratio. P97697; active = well fitted curve in the direction sought with a large enough effect in the signal ratio, not every such curve was filed as active; inconclusive = small, poorly fitted or top-dose-only effect, or a change in a side signal; inactive = no such curve, though single readings can be large or run the other way; the % refers to the signal ratio;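 note: cells stimulated with carbachol in lithium chloride buffer; plate controls were DMSO basal wells for no effect and reference inhibitor wells for full effect; higher means more IMPase inhibition seen as more IP1 and lower FRET ratio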
# Target sequence (P97697 whole entry, looked up): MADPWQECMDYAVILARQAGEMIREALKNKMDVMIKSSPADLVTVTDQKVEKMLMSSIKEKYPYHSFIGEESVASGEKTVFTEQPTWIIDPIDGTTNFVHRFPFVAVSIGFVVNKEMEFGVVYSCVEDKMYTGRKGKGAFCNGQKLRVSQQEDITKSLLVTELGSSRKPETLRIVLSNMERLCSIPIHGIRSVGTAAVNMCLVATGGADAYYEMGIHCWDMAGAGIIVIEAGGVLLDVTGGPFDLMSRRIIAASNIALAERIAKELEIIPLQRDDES
#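 Seeded CHO-M1 cells were dosed with compound at up to 46 uM, stimulated with carbachol for 30 min, then lysed in IP-One detection reagents. Higher IP1 lowers the TR-FRET signal.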
# 12-hLO inh: blocks human 12-lipoxygenase activity; Potency, µM (titrated, usually from 57.1 µM), for inactives: top-dose activity change, negative = inhibition, hits mostly inhibitors; purified 12-hLO, xylenol orange hydroperoxide absorbance; P18054; actives 0.12% (n = 150,000); note: potency is the fitted concentration of half-maximal effect; nearly all actives have a fitted effect of over 55% in size
#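 Xylenol orange chromogenic assay: hydroperoxide from 12hLO oxidises Fe(II), giving red-shifted Fe(III)-XO absorbance. Conditions: 150 nM enzyme, 40 uM arachidonic acid, 25 mM Hepes pH 7.0, 0.01% Triton X-100, 30 min, room temperature.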
# HPGD inh: inhibitors of human 15-hydroxyprostaglandin dehydrogenase (HPGD) | Potency, µM, inactives show top-dose activity change, negative = inhibition, hits mostly inhibitors | purified HPGD, NADH fluorescence kinetic, PGE2 substrate | P15428 | actives 4.3% (n = 150,000); active = well fitted inhibition curve with a large enough effect, not every such curve was filed as active; inconclusive = small, poorly fitted or top-dose-only effect, or another doubt; inactive = no such curve, though single readings can be large or run the other way; note: potency is the fitted concentration of half-maximal effect
# Target sequence (P15428 whole entry, looked up): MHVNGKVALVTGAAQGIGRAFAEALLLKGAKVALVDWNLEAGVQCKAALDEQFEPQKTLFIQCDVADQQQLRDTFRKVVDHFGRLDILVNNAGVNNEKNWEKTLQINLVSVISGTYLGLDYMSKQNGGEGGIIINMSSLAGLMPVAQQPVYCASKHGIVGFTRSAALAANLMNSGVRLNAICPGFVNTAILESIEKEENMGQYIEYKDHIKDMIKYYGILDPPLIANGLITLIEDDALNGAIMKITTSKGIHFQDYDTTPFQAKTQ
#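 20 nM HPGD preincubated 15 min at room temperature with compound in 50 mM Tris-HCl pH 8, 0.01% Tween 20. Started with 1 mM NAD+ and 30 uM prostaglandin E2; NADH fluorescence (360/450 nm) read 5 times over 30-s intervals, last minus first.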
# PNC assembly inh: blocks assembly of the perinucleolar compartment. actives 3.1% (n = 140,000). AID 2417. PC3M PTB-GFP, PNC prevalence imaging, 16 h; stronger effect = lower value. activity change (PNC), negative = inhibition, % at 10 µM;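 active = readout at or below -70, meaning at least 70% loss of cells showing the perinucleolar compartment, a nuclear body marking cancer cells; inconclusive = readout between -30 and a set limit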;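 note: plate controls were DMSO wells for no effect and camptothecin positive control wells for full effect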
#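 Compounds are pinned in duplicate onto adhered PC3M cells stably expressing GFP-tagged PTB and incubated 16 h at 37 C. Cells are then fixed, nuclei stained with Hoechst, and PNC-positive cells counted.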
# An asterisk follows results filed as active; ? = inconclusive; · = not tested or not shown; [ ] = another dose, or the depositor's remark. Unless noted, calls come from the whole dose curve; as a rule, active = well fitted curve in the direction sought with a large enough effect; inconclusive = small, poorly fitted or top-dose-only effect, or another doubt; inactive = no such curve, though single readings can be large; an effect the other way counts as inactive or inconclusive. Unless noted, % is set by controls: 0 for no effect and ±100 for the full control effect.
SMILES,ALDH1A1 inh,IMPase Li cell,IMPase cell inh,12-hLO inh,HPGD inh,PNC assembly inh
COc1ccc(/C=N\N=C2/SC(CC(=O)O)C(=O)N2c2ccc(O)cc2)cc1 (stereo not drawn),3%,·,0,-4%,·,-29
O=C(CCc1ccccc1)NC(NC(=S)Nc1cccc(Cl)c1)C(Cl)(Cl)Cl (stereo not drawn),?,9%,6,-1%,-22%,-119*
NNC(=O)c1ccc(COc2cccc3cccnc23)cc1,14µM*,-3%,·,·,·,·
Clc1ccc(Cl)c2sc(N3CCCC3)nc12,10µM*,-15%[38.3 µM],9,-8%,?,-11
O=C(Nc1ccc(F)cc1)N1CCC(c2nc3c(nnn3Cc3cccc(Cl)c3)c(=O)[nH]2)CC1,12%,-11%[38.3 µM],5,-11%,8.9µM*,19
COC(=O)c1ccc(N/N=C/c2cc([N+](=O)[O-])cc(OC)c2O)cc1,3%,14%,·,·,·,·
O=C(O)C1C2CCC(O2)C1C(=O)Nc1cccc(F)c1 (stereo not drawn),0%,12%[38.3 µM],3,-5%,-7%,?
O=[N+]([O-])c1cccc(N/N=C/c2cccc(O)c2O)c1,?,8%,·,·,·,·
CCc1cc(=O)oc2cc(C)cc(OCC(=O)C(C)(C)C)c12,?,2%,·,·,·,·
Cc1cc(C)cc(/C=C/C2OCC(O)C2Oc2ccc(C3CCCC3)cc2)c1 (stereo not drawn),-1%[13.5 µM],·,·,·,·,·
CCOc1cc(-c2nc(-c3ccccc3)c(-c3cc([N+](=O)[O-])ccc3C)[nH]2)ccc1O,6.3µM*,10%[38.3 µM],26,-21%,-2%,-2
Cc1nc2ccccc2c(=O)n1NS(C)(=O)=O,11%,0%[38.3 µM],0,3%,-9%,-112*
O=C1OCCC1Sc1nnc(-c2ccccc2Cl)n1Cc1ccccc1 (stereo not drawn),0%,16%,·,0%,-2%,?
CCOC(=O)C1=C(c2ccccc2)NC(=S)NC1c1ccc(Cl)c([N+](=O)[O-])c1 (stereo not drawn),0.71µM*,-1%,·,?,-24%,-22
CCOCCCNC(=O)/C(C#N)=C/c1ccc(-c2ccc(S(=O)(=O)N3CCOCC3)cc2)o1,?,4%,·,-1%,?,7
Cn1c(C(=O)OCC(=O)NCCc2ccccc2)cc2sccc21,0%,2%[38.3 µM],-3,-4%,-9%,31
Cc1ccc(O)c(NC2=C(Cl)C(=O)N(Cc3ccccc3)C2=O)c1,2.8µM*,22%,·,·,·,·
COc1ccc(C(=O)c2cc([N+](=O)[O-])ccc2N2CCN(C)CC2)cc1,5µM*,2%,·,·,·,·
CNC(=O)c1c(NC(=O)c2nc3ccccc3s2)sc2c1CCC2,?,5%[38.3 µM],6,-11%,28µM*,?
C=CCN1C(=O)/C(=C/c2ccc(O)c(OC)c2)S/C1=N/c1nccs1,1µM*,4%,·,-12%,-17%,-5
O=C(c1ccco1)N1CCC[C@@]2(CCN(C(c3ccccc3)c3ccccc3)C2)C1,?,19%,·,-16%,-3%,·
CCOCC(=O)Nc1nc2ccccc2s1,22µM*,8%,4,0%,-3%,-14
COc1cc(/C=C/[N+](=O)[O-])ccc1OCc1cccc(C(=O)O)c1,28µM*,26%,·,·,·,·
Cc1cc(NC(=S)Nc2cccc3ccccc23)n[nH]1,6.3µM*,-2%,·,·,·,·
